# Results taken from the supplement of paper PMC4466140.
# B1: unnamed (peptide)
# chain: PELAPKREAPKPPAN
# What was measured:
# Experiment in all cases: SPOT peptide array binding signal intensity (averaged, normalized) (arbitrary units (background-subtracted, floor 0; scale differs between SH3 domains)); higher = stronger binding of the SH3 domain to the peptide
# AgAbp1 = biological target: AgAbp1
# Method in brief: (§1)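 The binding signal is the normalized, background-subtracted spot intensity averaged over replicates; its arbitrary units differ between domains. It was obtained by incubating 10 μg/ml GST-fused SH3 domains from four yeast species overnight at 4°C in TBS-based blocking buffer on cellulose membranes with synthetic 15-mer peptides, cysteines replaced by serines, then detecting with anti-GST antibody, HRP anti-mouse secondary and luminol.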
# AgBbc1 = biological target: AgBbc1
# Method in brief: as §1
# AgBem1-D1 = biological target: AgBem1-D1
# Method in brief: as §1
# AgBzz1-D1 = biological target: AgBzz1-D1
# Method in brief: as §1
# AgBzz1-D2 = biological target: AgBzz1-D2
# Method in brief: as §1
# AgCyk3 = biological target: AgCyk3
# Method in brief: as §1
# AgFus1 = biological target: AgFus1
# Method in brief: as §1
# AgHof1 = biological target: AgHof1
# Method in brief: as §1
# AgHse1 = biological target: AgHse1
# Method in brief: as §1
# AgLsb1 = biological target: AgLsb1
# Method in brief: as §1
# AgLsb4 = biological target: AgLsb4
# Method in brief: as §1
# AgMyo5 = biological target: AgMyo5
# Method in brief: as §1
# AgNbp2 = biological target: AgNbp2
# Method in brief: as §1
# AgRvs167 = biological target: AgRvs167
# Method in brief: as §1
# AgSho1 = biological target: AgSho1
# Method in brief: as §1
# AgSla1-D1-D2 = biological target: AgSla1-D1-D2
# Method in brief: as §1
# AgSla1-D3 = biological target: AgSla1-D3
# Method in brief: as §1
# CaAbp1-D1 = biological target: CaAbp1-D1
# Method in brief: as §1
# CaAbp1-D2 = biological target: CaAbp1-D2
# Method in brief: as §1
# CaBbc1 = biological target: CaBbc1
# Method in brief: as §1
# CaBem1-D1 = biological target: CaBem1-D1
# Method in brief: as §1
# CaBzz1-D1 = biological target: CaBzz1-D1
# Method in brief: as §1
# CaBzz1-D2 = biological target: CaBzz1-D2
# Method in brief: as §1
# CaCyk3 = biological target: CaCyk3
# Method in brief: as §1
# CaFus1 = biological target: CaFus1
# Method in brief: as §1
# CaHof1 = biological target: CaHof1
# Method in brief: as §1
# CaHse1 = biological target: CaHse1
# Method in brief: as §1
# CaLsb1 = biological target: CaLsb1
# Method in brief: as §1
# CaLsb4 = biological target: CaLsb4
# Method in brief: as §1
# CaMyo5 = biological target: CaMyo5
# Method in brief: as §1
# CaNbp2 = biological target: CaNbp2
# Method in brief: as §1
# CaRvs167 = biological target: CaRvs167
# Method in brief: as §1
# CaRvs167-3 = biological target: CaRvs167-3
# Method in brief: as §1
# CaSho1 = biological target: CaSho1
# Method in brief: as §1
# CaSla1-D1-D2 = biological target: CaSla1-D1-D2
# Method in brief: as §1
# CaSla1-D3 = biological target: CaSla1-D3
# Method in brief: as §1
# ScAbp1 = biological target: ScAbp1
# Method in brief: as §1
# ScBbc1 = biological target: ScBbc1
# Method in brief: as §1
# ScBem1-D1 = biological target: ScBem1-D1
# Method in brief: as §1
# ScBzz1-D1 = biological target: ScBzz1-D1
# Method in brief: as §1
# ScBzz1-D2 = biological target: ScBzz1-D2
# Method in brief: as §1
# ScCyk3 = biological target: ScCyk3
# Method in brief: as §1
# ScFus1 = biological target: ScFus1
# Method in brief: as §1
# ScHof1 = biological target: ScHof1
# Method in brief: as §1
# ScHse1 = biological target: ScHse1
# Method in brief: as §1
# ScLsb1 = biological target: ScLsb1
# Method in brief: as §1
# ScLsb2 = biological target: ScLsb2
# Method in brief: as §1
# ScLsb3 = biological target: ScLsb3
# Method in brief: as §1
# ScLsb4 = biological target: ScLsb4
# Method in brief: as §1
# ScMyo3 = biological target: ScMyo3
# Method in brief: as §1
# ScMyo5 = biological target: ScMyo5
# Method in brief: as §1
# ScNbp2 = biological target: ScNbp2
# Method in brief: as §1
# ScPex13 = biological target: ScPex13
# Method in brief: as §1
# ScRvs167 = biological target: ScRvs167
# Method in brief: as §1
# ScSho1 = biological target: ScSho1
# Method in brief: as §1
# ScSla1-D1-D2 = biological target: ScSla1-D1-D2
# Method in brief: as §1
# ScSla1-D3 = biological target: ScSla1-D3
# Method in brief: as §1
# SpAbp1-D1 = biological target: SpAbp1-D1
# Method in brief: as §1
# SpBbc1 = biological target: SpBbc1
# Method in brief: as §1
# SpBzz1-D1 = biological target: SpBzz1-D1
# Method in brief: as §1
# SpBzz1-D2 = biological target: SpBzz1-D2
# Method in brief: as §1
# SpCyk3 = biological target: SpCyk3
# Method in brief: as §1
# SpHof1 = biological target: SpHof1
# Method in brief: as §1
# SpHof1-2 = biological target: SpHof1-2
# Method in brief: as §1
# SpHof1-3 = biological target: SpHof1-3
# Method in brief: as §1
# SpHse1 = biological target: SpHse1
# Method in brief: as §1
# SpLsb1 = biological target: SpLsb1
# Method in brief: as §1
# SpLsb4 = biological target: SpLsb4
# Method in brief: as §1
# SpMyo1 = biological target: SpMyo1
# Method in brief: as §1
# SpNbp2 = biological target: SpNbp2
# Method in brief: as §1
# SpPex13 = biological target: SpPex13
# Method in brief: as §1
# SpRvs167 = biological target: SpRvs167
# Method in brief: as §1
# SpSla1-D1-D2 = biological target: SpSla1-D1-D2
# Method in brief: as §1
# SpSla1-D3 = biological target: SpSla1-D3
# Method in brief: as §1
binder,measurement,setting,value
B1,SPOT peptide array binding signal intensity,AgAbp1,0.5
same,SPOT peptide array binding signal intensity,AgBbc1,≤ 0
same,SPOT peptide array binding signal intensity,AgBem1-D1,7.5
same,SPOT peptide array binding signal intensity,AgBzz1-D1,34.5
same,SPOT peptide array binding signal intensity,AgBzz1-D2,12
same,SPOT peptide array binding signal intensity,AgCyk3,≤ 0
same,SPOT peptide array binding signal intensity,AgFus1,0.5
same,SPOT peptide array binding signal intensity,AgHof1,2.5
same,SPOT peptide array binding signal intensity,AgHse1,≤ 0
same,SPOT peptide array binding signal intensity,AgLsb1,≤ 0
same,SPOT peptide array binding signal intensity,AgLsb4,≤ 0
same,SPOT peptide array binding signal intensity,AgMyo5,560
same,SPOT peptide array binding signal intensity,AgNbp2,564
same,SPOT peptide array binding signal intensity,AgRvs167,2.83
same,SPOT peptide array binding signal intensity,AgSho1,≤ 0
same,SPOT peptide array binding signal intensity,AgSla1-D1-D2,≤ 0
same,SPOT peptide array binding signal intensity,AgSla1-D3,3
same,SPOT peptide array binding signal intensity,CaAbp1-D1,≤ 0
same,SPOT peptide array binding signal intensity,CaAbp1-D2,3.5
same,SPOT peptide array binding signal intensity,CaBbc1,73.2
same,SPOT peptide array binding signal intensity,CaBem1-D1,1
same,SPOT peptide array binding signal intensity,CaBzz1-D1,652
same,SPOT peptide array binding signal intensity,CaBzz1-D2,265
same,SPOT peptide array binding signal intensity,CaCyk3,≤ 0
same,SPOT peptide array binding signal intensity,CaFus1,14
same,SPOT peptide array binding signal intensity,CaHof1,≤ 0
same,SPOT peptide array binding signal intensity,CaHse1,0.5
same,SPOT peptide array binding signal intensity,CaLsb1,≤ 0
same,SPOT peptide array binding signal intensity,CaLsb4,≤ 0
same,SPOT peptide array binding signal intensity,CaMyo5,1.5
same,SPOT peptide array binding signal intensity,CaNbp2,1020
same,SPOT peptide array binding signal intensity,CaRvs167,0.667
same,SPOT peptide array binding signal intensity,CaRvs167-3,≤ 0
same,SPOT peptide array binding signal intensity,CaSho1,≤ 0
same,SPOT peptide array binding signal intensity,CaSla1-D1-D2,≤ 0
same,SPOT peptide array binding signal intensity,CaSla1-D3,1
same,SPOT peptide array binding signal intensity,ScAbp1,1
same,SPOT peptide array binding signal intensity,ScBbc1,17
same,SPOT peptide array binding signal intensity,ScBem1-D1,≤ 0
same,SPOT peptide array binding signal intensity,ScBzz1-D1,91
same,SPOT peptide array binding signal intensity,ScBzz1-D2,10
same,SPOT peptide array binding signal intensity,ScCyk3,≤ 0
same,SPOT peptide array binding signal intensity,ScFus1,≤ 0
same,SPOT peptide array binding signal intensity,ScHof1,≤ 0
same,SPOT peptide array binding signal intensity,ScHse1,≤ 0
same,SPOT peptide array binding signal intensity,ScLsb1,≤ 0
same,SPOT peptide array binding signal intensity,ScLsb2,0.5
same,SPOT peptide array binding signal intensity,ScLsb3,≤ 0
same,SPOT peptide array binding signal intensity,ScLsb4,≤ 0
same,SPOT peptide array binding signal intensity,ScMyo3,1310
same,SPOT peptide array binding signal intensity,ScMyo5,906
same,SPOT peptide array binding signal intensity,ScNbp2,1560
same,SPOT peptide array binding signal intensity,ScPex13,5
same,SPOT peptide array binding signal intensity,ScRvs167,≤ 0
same,SPOT peptide array binding signal intensity,ScSho1,≤ 0
same,SPOT peptide array binding signal intensity,ScSla1-D1-D2,≤ 0
same,SPOT peptide array binding signal intensity,ScSla1-D3,4.5
same,SPOT peptide array binding signal intensity,SpAbp1-D1,5
same,SPOT peptide array binding signal intensity,SpBbc1,≤ 0
same,SPOT peptide array binding signal intensity,SpBzz1-D1,9
same,SPOT peptide array binding signal intensity,SpBzz1-D2,0.5
same,SPOT peptide array binding signal intensity,SpCyk3,1
same,SPOT peptide array binding signal intensity,SpHof1,0.5
same,SPOT peptide array binding signal intensity,SpHof1-2,1.5
same,SPOT peptide array binding signal intensity,SpHof1-3,1
same,SPOT peptide array binding signal intensity,SpHse1,7.5
same,SPOT peptide array binding signal intensity,SpLsb1,≤ 0
same,SPOT peptide array binding signal intensity,SpLsb4,≤ 0
same,SPOT peptide array binding signal intensity,SpMyo1,1220
same,SPOT peptide array binding signal intensity,SpNbp2,≤ 0
same,SPOT peptide array binding signal intensity,SpPex13,≤ 0
same,SPOT peptide array binding signal intensity,SpRvs167,≤ 0
same,SPOT peptide array binding signal intensity,SpSla1-D1-D2,≤ 0
same,SPOT peptide array binding signal intensity,SpSla1-D3,≤ 0
